Reference: PubChem BioAssay AID425 (Sanford-Burnham Center for Chemical Genomics, 2006)
In all, about 110,000 compounds went through this assay and about 190 (0.17%) were called active. The sample holds actives, similar compounds and a random draw of the others, so the mix is not that of the screen. Rule as the data show it: active = inhibition above about 50%; inactive = the rest. Results with a measured potency or affinity are listed apart.

target: Dual specificity protein phosphatase 6 (Rattus norvegicus) (UniProt Q64346); assay: inhibition of rat DUSP6 enzyme activity – biochemical, in vitro, primary screen (AID 425); settings: recombinant MKP-3 phosphatase activity, fluorescence; at 20 µM; active compounds read high;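 also: plate controls were vehicle for no effect and reference inhibitor for full effect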
Sequence (Q64346 whole entry, looked up): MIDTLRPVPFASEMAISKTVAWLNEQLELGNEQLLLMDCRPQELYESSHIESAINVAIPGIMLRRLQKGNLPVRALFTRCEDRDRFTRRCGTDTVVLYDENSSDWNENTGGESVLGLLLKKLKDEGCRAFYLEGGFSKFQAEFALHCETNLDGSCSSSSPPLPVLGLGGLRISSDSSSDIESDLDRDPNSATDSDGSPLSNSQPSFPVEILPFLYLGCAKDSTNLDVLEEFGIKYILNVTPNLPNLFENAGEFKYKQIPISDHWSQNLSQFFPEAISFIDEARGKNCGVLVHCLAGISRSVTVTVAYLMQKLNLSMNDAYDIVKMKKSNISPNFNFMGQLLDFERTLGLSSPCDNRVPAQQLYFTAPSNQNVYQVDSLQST

SMILES	inhibition
COc1ccc(OC)c(N2C(=O)NC(=O)C(=Cc3ccc(C)o3)C2=O)c1	3.8% (inactive)
O=C(O)c1cc(O)ccc1NC(=O)C(c1ccccc1)c1ccccc1	4.4% (inactive)
COc1cc(/C=C2\SC(=Nc3ccc(C)c(Cl)c3)NC2=O)ccc1O	3.3% (inactive)
Cc1cccc(N2C(=O)/C(=C/c3ccccc3[N+](=O)[O-])SC2=S)c1	120% (active)
COC(=O)c1sc(=S)n(-c2cc(F)ccc2F)c1N	10.2% (inactive)
COn1c(C)c(C)c2c3nonc3ccc21	86.9% (active)
O=C(c1ccccc1)c1cc(Cl)ccc1N=Cc1ccc([N+](=O)[O-])s1	0.8% (inactive)
CC(C)N(Cc1nc(-c2ccccc2)no1)C(=O)Cc1ccccc1	-1.5% (inactive)
O=C(O)C1C2C=CC(O2)C1C(=O)Nc1ccccc1C(F)(F)F (stereo not given)	4.5% (inactive)
Oc1c(Br)cc(Cl)cc1C=Nc1cccc2nsnc12	42.7% (inactive)
Cc1nnc(NC(=O)CSc2cn(Cc3ccccc3)c3ccccc23)s1	-5.8% (inactive)
Cc1cc(C)cc(N2C(=O)NC(=O)/C(=C\c3ccc([N+](=O)[O-])o3)C2=O)c1	25.1% (inactive)
CNc1ccc2[nH]nc3c2c1C(=O)c1ccccc1-3	-22.4% (inactive)
Cc1ccc(S(=O)(=O)Nc2cc(C)c(O)c(Sc3ncn[nH]3)c2)cc1	4.4% (inactive)
O=C1NC(=S)N(c2ccc(F)cc2)C(=O)/C1=C/c1ccc(F)cc1	-0.1% (inactive)
Cc1ccc(-n2nc(-c3ccccc3)c3c2C(=O)C=CC3=O)cc1	38.9% (inactive)
O=[N+]([O-])c1ccc(C2Nc3c(I)cccc3C3C=CCC32)cc1 (stereo not given)	4.4% (inactive)
O=C1NC(=O)N(c2ccccc2F)C(=O)/C1=C/c1ccc(I)o1	12.9% (inactive)
CCOC(=O)c1sc2ncn(C(C)C(=O)OC)c(=O)c2c1C (stereo not given)	-14.1% (inactive)
NC(=O)c1cc(NC(=O)COc2ccc(F)cc2)c(Cl)cc1Cl	-1.1% (inactive)

SMILES	inhibition
CC(C)[C@H](NC(=O)Nc1ccc2c(c1)OCCO2)C(=O)O	-0.5% (inactive)
Cc1ccc(S(=O)(=O)/N=C2\C=CC(=O)C=C2Cl)cc1	-0.1% (inactive)
O=C(Nc1ccc(Nc2ccccc2)cc1)c1cccc(F)c1	-0.3% (inactive)
COc1ccc(-c2cc3ccccc3n2CC(O)CN2CCN(CCO)CC2)cc1 (stereo not given)	-0.9% (inactive)
O=C1NC(=S)N(c2ccccc2F)C(=O)/C1=C/c1ccc(I)o1	91.2% (active)
C=C(C)Cn1c(SCC(=O)NN)nnc1-c1ccc(Br)cc1	2.7% (inactive)
O=C(Nc1ccc(Cl)c(Cl)c1)Nc1nnc(-c2ccccc2)s1	-2.8% (inactive)
Oc1ccc(N=Cc2cc(Br)cc(Br)c2O)cc1	9.6% (inactive)
CN(C)c1ccc(/C=C2/SC(N=Nc3c(O)[nH]c4ccccc34)=NC2=O)cc1	28.7% (inactive)
CC(=O)NN1C(=O)/C(=C\c2ccc(O)c([N+](=O)[O-])c2)SC1=S	1.4% (inactive)
CCc1ccc(O)c(N=Cc2cc(Br)cc(Br)c2O)c1	1.5% (inactive)
N#Cc1ccc2c(c1)nc1c3cccc4cccc(c(=O)n21)c43	66.7% (active)
COc1ccccc1/C=C1\SC(=S)N(NC(=O)Cc2ccccc2)C1=O	2.2% (inactive)
Cc1ccc(-c2ccccc2)n1-c1cccc(C(=O)O)c1	2.4% (inactive)
CCOC(=O)Cc1csc(NC(=O)CN(C)S(=O)(=O)c2cccc3cccnc23)n1	-9.4% (inactive)
CN(C)CCCNC(=O)c1ccc2sc3cc(=O)c(N)cc-3nc2c1	84.1% (active)
CCOC(=O)C1=C(C)NC2=C(C(=O)CCC2)C1c1ccc(OCc2cccc(F)c2)c(OC)c1 (stereo not given)	2.1% (inactive)
CCOC(=O)c1ccc(NC(=O)COc2ccc(Cl)cc2C)cc1	2.5% (inactive)
O=C1N=C(N=Nc2c(O)[nH]c3ccccc23)S/C1=C/c1ccc(Br)cc1	53.2% (active)
N#Cc1c(N)nc(SCC(=O)c2ccccc2)c(C#N)c1-c1ccc(Cl)cc1	6.2% (inactive)

SMILES	inhibition
COc1ccc(Br)c(C=Nc2cccc3nsnc23)c1O	14.8% (inactive)
O=C(Cn1c(O)c(N=NC(=O)C(=O)Nc2ccc([N+](=O)[O-])cc2)c2ccccc21)Nc1ccccc1	-0.4% (inactive)
Cc1[nH]n2c(=O)cc(C(C)C)nc2c1-c1ccccc1	-5.8% (inactive)
CC1=C(C(=O)Nc2cccc(C)c2)C(c2cc(Br)ccc2O)NC(=O)N1 (stereo not given)	-0.3% (inactive)
CCC1=NN2C(=N)/C(=C/c3ccc(OC)c(OC)c3)C(=O)N=C2S1	-3.5% (inactive)
Cc1ccc(N=C2NC(=O)/C(=C/c3ccc(O)c([N+](=O)[O-])c3)S2)cc1Cl	82.6% (active)
CCCCOCCCNC(=O)N[C@@H](CC(C)C)C(=O)O	7.7% (inactive)
CCC(C(=O)NC1CCCC1)N(C(=O)Cn1nnc(-c2ccc(C)o2)n1)C(C)(C)C (stereo not given)	-14.3% (inactive)
O=C1/C(=C\c2ccco2)CC2CC1C/C(=C/c1ccco1)C2=O	55.6% (active)
O=C(c1ccc(N2CCN(C(=O)c3ccccc3Br)CC2)cc1)c1cccc(F)c1	52.2% (active)
O=C(O)c1cccc2c1NC(c1ccccc1Br)C1CC=CC21 (stereo not given)	15.1% (inactive)
CCn1c(/N=C/c2c[nH]c3ccccc23)nc2ccccc21	-7.4% (inactive)
Cc1ccc(-c2nnc(NC(=O)Nc3ccc(Cl)c(Cl)c3)s2)cc1	-1.5% (inactive)
COc1ccc(/C=C/C(=O)NCC(C)NC(=O)/C=C/c2ccc(OC)c(OC)c2)cc1OC (stereo not given)	1.7% (inactive)
CNc1ccc2c(O)cc(S(=O)(=O)O)cc2c1	65.1% (active)
O=C(c1cn(-c2ccccc2)nc1-c1ccc(F)cc1)N1CCOCC1	-13.6% (inactive)
Cc1ccc(C)n1-c1ccc(OCC(=O)O)cc1	25.7% (inactive)
COc1ccc(OC)c(CN2C(=O)c3ccccc3C2C(=O)NCc2cccnc2)c1 (stereo not given)	-10.2% (inactive)
CCOc1ccc(N(CC(=O)NCc2ccc(OC)cc2)S(=O)(=O)c2ccc(Br)cc2)cc1	-0.5% (inactive)
O=C(Nc1ccccc1Cl)c1cccc(NC(=O)C(F)(F)F)c1	98.8% (active)
